Reference: ChEMBL document CHEMBL4513216, “Probing the Open Global Health Chemical Diversity Library for Multistage-Active Starting Points for Next-Generation Antimalarials” (ACS Infect Dis, 2020)
The whole screen tested about 69,000 compounds, of which about 8,600 (12%) showed an effect of 50% or more. The sample holds strong results, similar compounds and a random draw of the others, so the mix is not that of the screen.

System: Plasmodium berghei
Assay: Screen against P. berghei liver stage (PbLuc), transformed with Luciferase, at 10uM
Assay type: functional, HepG2
Settings: tested at 10 uM

Point of comparison: `Cc1nc(CN2CCN(C(=O)c3sccc3C)CC2)cs1`, INHIBITION -117%. Against it:
- CC(C)c1cc(NC(=O)CNC2CCc3nc(C(C)C)nn3C2)on1 (stereo unspecified) — higher, 35.7%
- Cc1c(C2CCCN(C(=O)c3ccncc3)C2)n2c(nc1=O)CCC2 (stereo unspecified) — higher, 20.8%
- Cc1c(C2CCCN(C(=O)C3CC3)C2)n2c(nc1=O)CCC2 (stereo unspecified) — higher, 28.4%
- Cc1noc(C)c1C(=O)N1CCCC(c2c(C)c(=O)nc3n2CCC3)C1 (stereo unspecified) — higher, 55.6%
- N#Cc1c(F)cccc1Nc1cnn(CC(=O)N2CCOCC2)c1 — higher, 19.2%
- N#Cc1c(F)cccc1Nc1cnn(CC(N)=O)c1 — higher, 65.4%
- CNC(=O)Cn1cc(Nc2cccc(F)c2C#N)cn1 — higher, -0.514%
- CCc1csc(C2CCCN(C(=O)c3cnc[nH]3)C2)n1 (stereo unspecified) — higher, 10%
- CN(Cc1ccco1)Cc1cnc2n1CCN(c1ncccn1)CC2 — higher, 2.4%
- Cc1ccc(S(=O)(=O)NCC(C)(C)N)c(F)c1 — higher, 8.51%
- CN1CCCC(CNC(=O)N(C)Cc2ccc(Cl)c(F)c2)C1 (stereo unspecified) — higher, 31%
- O=S(=O)(N1CCCC1)N1CC[C@H](c2ccccc2)[C@H]2NCCCC[C@H]21 — higher, 52%
- CCN(CC)S(=O)(=O)N1CCCC(c2cccc(C(=O)O)c2)C1 (stereo unspecified) — higher, -31.5%
- O=S(=O)(N1CCCC1)N1CCCCC1CCc1ccccc1 (stereo unspecified) — higher, 31.8%
- CN1CCCCC[C@@H]2[C@@H]1[C@H](c1ccccc1)CN2C(=O)c1ccccn1 — higher, -37%
- O=S(=O)(N1CCCC1)N1C[C@@H](c2cccc(F)c2)[C@@H]2NCCCCC[C@H]21 — higher, 43.6%
- CCN(CC)S(=O)(=O)N1CC[C@H](c2ccccc2)[C@@H]2[C@H]1CCCCN2C — higher, 73.1%
- CC(C)S(=O)(=O)N1C[C@@H](c2ccccc2)[C@H]2[C@H]1CCCCCN2C — higher, 16.5%
- N[C@H]1CN(S(=O)(=O)N2CCCC2)C[C@@H]1c1ccccc1 — higher, 44.2%
- CCN(CC)S(=O)(=O)N1C[C@@H](c2ccccc2)[C@H]2[C@H]1CCCCCN2C — higher, 51.7%
- CCN(CC)S(=O)(=O)N1CC[C@H](c2ccccc2)[C@H]2NCCCC[C@H]21 — higher, 47.2%
- CCN(CC)S(=O)(=O)N1CCCC1CC(=O)c1cccs1 (stereo unspecified) — higher, -2.74%
- CN1CCCC[C@@H]2[C@H]1[C@@H](c1ccccc1)CCN2S(=O)(=O)N1CCCC1 — higher, 61.7%
- CC[C@@H](c1ccccc1)n1c(CCN)n[nH]c1=O — higher, 39%
- CCc1noc(C(C)N2CCN(c3ccc(C#N)cc3F)CC2)n1 (stereo unspecified) — higher, -17.4%
- O=C(CC1CCCC1)NCCS(=O)(=O)N1CCN(c2ccccc2)CC1 — higher, -16.4%
- CC(=O)NCc1cc(-c2cccs2)n(C2CCCC2)n1 — higher, 1.74%
- COc1c(C2CCCN2CC(=O)N(C)c2nccs2)c(C)nn1C (stereo unspecified) — higher, 8.7%
- CN(C)c1ccc(C(=O)N2CCCC2c2noc(C3CC3)n2)nn1 (stereo unspecified) — higher, 3.263%
- Cc1ncc2c(n1)CN(CC(=O)Nc1nnc(C)s1)CC2 — higher, 34.7%
- O=C(NCC1CC1)[C@@H]1CCO[C@@H]2CCN(CCc3ccccc3)C[C@H]21 — higher, 47.1%
- COCC(=O)NCc1cc2n(n1)CCCN(Cc1ccccc1SC)C2 — higher, -46.2%
- CN(Cc1ccccc1)CC(O)Cn1cnc2cc(F)ccc2c1=O (stereo unspecified) — higher, -8.7%
- O=C(Nc1cnccn1)[C@H]1COC[C@H]2CN(c3ncc(F)cn3)C[C@H]21 — higher, 67.4%
- O=C(Nc1cnccn1)[C@@H]1COC[C@H]2CN(c3ncc(F)cn3)C[C@H]21 — higher, -22.7%
- O=C(NC1CC1)[C@H]1COC[C@H]2CN(c3ncc(F)cn3)C[C@H]21 — higher, 58.5%
- O=C([C@H]1COC[C@H]2CN(c3ncc(F)cn3)C[C@H]21)N1CCOCC1 — higher, -0.554%
- CS(=O)(=O)N1C[C@@H]2COC[C@H](C(=O)Nc3cnccn3)[C@@H]2C1 — higher, 45.2%
- O=C(NCc1ccco1)[C@@H]1COC[C@H]2CN(c3ncc(F)cn3)C[C@H]21 — higher, 3.88%
- CC(=O)N1[C@H](CN(C)C)C[C@@H]2CN(C(=O)c3ccsc3)CC[C@@H]21 — higher, -24.5%
- O=C([C@H]1CN(CCc2ccccc2)C[C@H]2OCC[C@@H]12)N1CCCO1 — higher, 8.57%
- COc1ccc(Cn2cc(C(=O)N(C)Cc3cnccn3)nn2)cc1 — higher, 21.5%
- COCCNC(=O)CCNc1cc(C)nc(-c2ccncc2)n1 — higher, 24%
- COc1cccc(CNc2cccnc2-n2cccn2)c1OC — higher, 17.3%
- COc1cccc(CNc2cc(C)nc(-c3ccncc3)n2)c1O — higher, 78.9%
- Cc1cc(NCCC(=O)NC(C)C)nc(-c2ccncc2)n1 — higher, -2.43%
- COc1cccc(CNc2nc(C)cc(C)n2)c1OC — higher, -11.7%
- COc1cccc(CNc2cc(C)nc(-c3ccncc3)n2)c1OC — higher, 85.2%
- CC(C)c1nc(CNCC2CCCN2c2cccnn2)cs1 (stereo unspecified) — higher, -16.8%
- COC(=O)c1ccc(C(=O)NCC(O)c2cccn2C)cc1 (stereo unspecified) — higher, -52.5%
